# Screening data as filed in PubChem BioAssay.
# HCV inhibitor – blocks hepatitis C virus | Huh7.5.1 HCVcc-Cre infection, luciferase reporter, 44 h | Potency, µM (titrated, usually from 41.8 µM), for the others: at the highest dose activity change, negative = inhibition, usual class: inhibitors | 3.4% of 340,000 active | AID 651820
#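 Antiviral activity was scored by luciferase reporter output from cells infected with HCVcc-Cre (~0.5 moi) in presence of compound, 44 h infection period, cells seeded 1,000/well 4 h prior.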
# Pf growth 48h – P. falciparum growth inhibition at 48 hours (one generation) | P. falciparum luciferase growth in erythrocytes, 48 h | Potency, µM (series often up to 28.7 µM), inactives show top-dose activity change, negative = inhibition, actives largely listed as inhibitors | 5.9% of 310,000 active
#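 Luciferase-expressing parasites in RBCs, 2% Hct / 0.1% parasitemia final; RPMI 1640 + 0.5% Albumax; 37 C, 5% CO2, one generation; luminescence read-out, lower signal = inhibition.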
# AMA1-RON2 inh – inhibitors of Plasmodium falciparum AMA1-RON2 interaction; 0.2% of 360,000 active; Potency, µM (series often up to 58.2 µM), inactives show top-dose activity change, negative = inhibition, most hits filed as inhibitors; AID 720542; AlphaScreen AMA1-biotinylated RON2 peptide binding;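 also: 0% = vehicle wells and -100% = peptide control; nearly all actives have a fitted effect of over 45% in size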
#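 AMA1 (3D7) with his tag at 25 nM final met compounds first, then biotinylated RON2 peptide at 25 nM; detection used donor plus acceptor beads, 10 µg/mL apiece, read by AlphaScreen after 30 min at room temperature.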
# Pf growth 96h – P. falciparum growth inhibition at 96 hour, primary screen for plastid delayed-death inhibitors; AID 504834; 6.9% of 320,000 active; P. falciparum luciferase reporter growth, 96 h; Potency, µM (top dose mostly 28.7 µM), inactives show at the top dose activity change, negative = inhibition, hits mostly inhibitors
#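 P. falciparum expressing integrated firefly luciferase grown in erythrocytes (2% hematocrit, 0.05% parasitemia final) with compounds for 96 hours at 37 C, 5% CO2. Growth inhibition read as loss of luminescence after adding luciferase detection reagent.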
# The depositor's hits bear a star; u = inconclusive; x = no result given; [ ] = dose if it differs, or a comment. Most compounds without a hit are left out; they make up all but 11% or so of the library. Calls follow the shape of the dose curve; as a rule, active = well fitted curve in the direction sought with a large enough effect; inconclusive = small, poorly fitted or top-dose-only effect, or another doubt; inactive = no such curve, though single readings can be large; an effect the other way counts as inactive or inconclusive. Unless noted, % is scaled to controls: 0 for no effect and ±100 for the full control effect; potency is read from the fitted curve at half-maximal effect.
SMILES,HCV inhibitor,Pf growth 48h,AMA1-RON2 inh,Pf growth 96h
C[C@H](NC(=O)c1ccc(Cl)c(S(=O)(=O)N2CCOCC2)c1)c1nc2ccccc2[nH]1,-15%,u,4%,3.3µM*
COc1ccc(/C=N/O)cc1COc1ccc(NC(C)=O)cc1,u,7%,-1%,7.4µM*
O=C(Nc1ccc(Oc2ccc(NC(=O)Nc3ccc([N+](=O)[O-])cc3)cc2)cc1)Nc1ccc([N+](=O)[O-])cc1,5.6µM*,u,-2%,u
O=C(NN=C1CCCC1)c1ccc(O)cc1O,4%,-10%,15%,13µM*
Cc1sc2ncnc(N3CCC(C(=O)NNC(=O)COc4ccc(Br)cc4)CC3)c2c1C,u,-9%,73%,u
CC(C)(C)c1ccc(Nc2n[nH]c3ccccc23)cc1,x,x,-25%,x
N#CC(C(=S)Nc1ccccc1)c1nc2ccccc2[nH]1 (stereo not given),-21%,u,89%,4.7µM*
O=C1c2[nH]nc(-c3ccccc3O)c2C(c2cccc(O)c2)N1Cc1ccco1 (stereo not given),u,2%,-12%,u
Cc1ccccc1C(=O)Nc1ccc(N2CCN(C)CC2)nc1,-1%,63%,-3%,106%
CCOC(=O)c1ccc(N2CCOCC2)c(NC(=O)c2c(-c3ccccc3)noc2C)c1,u,13µM*,12%,u
O=C(c1ccoc1)N1CCCC(N2CCN(c3cccc(Cl)c3)CC2)C1 (stereo not given),0%,3%,9%,-13%
Cc1nn(Cc2ccc(F)cc2)c2sc(C(=O)Nc3nccs3)cc12,u,u,67%,u
CN(C)CCNc1ncnc2c1sc1nc(N3CCOCC3)c3c(c12)CC(C)(C)SC3,10µM*,u,u,u
O=C(O)c1ccc(C2SCC(=O)N2Cc2ccccc2)cc1 (stereo not given),3%,-4%,0%,1.7µM*
O=C(N=C1SC2CS(=O)(=O)CC2N1c1ccccc1Cl)C1CCCO1 (stereo not given),5%,-3%,-1%,32%
Cc1ccc2[nH]c(=O)c(CN(Cc3nnnn3Cc3ccccc3)C3CCCC3)cc2c1,u,13µM*,-2%,-20%
CN(c1ccc(C(=O)NCCSCc2ccc(Cl)cc2)cc1)S(=O)(=O)c1ccccc1,u,4%,-9%,u
COC(=O)C(NC(=O)c1ccccc1C)(Nc1ncc(S(=O)(=O)c2ccc([N+](=O)[O-])cc2)s1)C(F)(F)F (stereo not given),-17%,12µM*,-24%,4.1µM*
O=c1[nH]c(CN2CCN(c3ccccc3Cl)CC2)nc2ccsc12,11%,-6%,28%,u
CC(=O)n1cc([C@@H]2C=C(C(=O)N3CCN(Cc4ccccc4)CC3)O[C@H](OCc3ccc(CO)cc3)C2)c2ccccc21,u,0.93µM*,-16%,3.3µM*
Cc1ccc(S(=O)(=O)Nc2ccc(NC(=O)Nc3cccc(C(F)(F)F)c3)cc2)cc1,u,13µM*,2%,u
CC(=O)Nc1ccc(S(=O)(=O)N(C)C2CCN(C)CC2)cc1,6%,7%,0%,-29%
O=c1cccc2n1Cc1cc3ccccc3nc1-2,1%[8.37 µM],181%,9%,189%
CCOc1ccc(NC(=O)CN(C)C(=O)c2ccccc2OCCOc2ccccc2)cc1OCC,u,-29%,0%,u
Cc1ccc(-c2ccc([C@H]3[C@@H]4C=CCC[C@@]4(C)C(=O)N3Cc3ccccc3)c(F)c2)cc1,-14%,u,-19%,13µM*
SMILES,HCV inhibitor,Pf growth 48h,AMA1-RON2 inh,Pf growth 96h
CCCCOc1ccc(C(=O)OCC(=O)NC2CCCC2)cc1,10%,2%,8%,24%
COc1cccc(C(=O)Cn2c(=O)n(CC3CCCO3)c(=O)c3ccccc32)c1 (stereo not given),-4%,x,-2%,12µM*
CCOC(=O)CSc1nc2c(c(=O)n1-c1ccc(OC)cc1)SCC2,0%,-13%,-5%,-3%
COc1cc(C(=O)Nc2cc(-c3ccccc3)[nH]n2)cc(OC)c1OC,-8%,12µM*,-1%,4%
COc1ccccc1C(=O)NC1CCCCCCC1,-13%,u,-4%,u
O=C(/C=C/c1ccc(O)cc1)c1ccccc1,7%,43%,-13%,-9%
COc1ccc(CNCC(O)(c2ccc(F)cc2)c2ccc(F)cc2)cc1,u,12µM*,-4%,u
CCN1CCCC1CNc1ncnc2c1[nH]c1ccc(Cl)cc12 (stereo not given),u,0.66µM*,-3%,1.5µM*
CCOC(=O)c1c(CSC(=N)N)n(C)c2cc(Br)c(OC(C)=O)cc12,u,u,-12%,-8%
CCOC(=O)c1c(-c2ccccc2)csc1NC(=S)NC,-2%,10%,75%,16%
COc1cccc(/C=N/NC(=O)c2cc3c(OC)cccc3[nH]2)c1O,u,u,39%,1.9µM*
